Data taken from PubChem BioAssay AID1259412 (Laboratorio de Genomica e Expressao (LGE), UNICAMP, 2018).
The source made the active and inactive calls. How the calls were made is not given here.

system: not listed separately; assay: alternative oxidase inhibition and growth effect – profiling panel (AID 1259412); conditions: AOX-dependent respiration, O2 uptake; measured here: growth, control condition; at 500 µM;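 on growth (% of control): growth monitored over 72 h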

SMILES | growth (% of control) [%]
NC(=O)c1ccccc1NC(=O)c1cccc(Br)c1 | 80.6
Cc1cccc(C(=O)Nc2cccc(OCc3ccccc3)c2)c1 | 109
O=C(Nc1ccccc1)c1ccccc1 | 94.3
Nc1cccc(S(=O)(=O)c2cccc(NC(=O)c3cccc(Br)c3)c2)c1 | 64
O=C(NCc1ccc2c(c1)OCO2)c1cccc(I)c1 | 97.5
O=C(Nc1cccc(Br)c1)c1cccc(F)c1 | 90.4
NC(=O)c1ccccc1NC(=O)c1cccc(I)c1 | 98.8
N#Cc1cccc(C(=O)Nc2ccc(N3CCOCC3)cc2)c1 | 92.2
O=C(NCc1ccc2c(c1)OCO2)c1cccc(Br)c1 | 82.8
O=C(Nc1cccc([N+](=O)[O-])c1)c1cccc(Br)c1 | 80.8
Nc1cccc(S(=O)(=O)c2cccc(NC(=O)c3cccc(F)c3)c2)c1 | 106
COc1cccc(C(=O)Nc2cccc(S(=O)(=O)c3cccc(N)c3)c2)c1 | 112
COc1cccc(C(=O)NCc2ccc3c(c2)OCO3)c1 | 57
CCN(CC)CCNC(=O)c1ccccc1 | 87.9
O=C(NCc1ccc2c(c1)OCO2)c1cccc(F)c1 | 48.8
N#Cc1cccc(C(=O)Nc2cccc(OCc3ccccc3)c2)c1 | 90.3

same assay, conditions: AOX-dependent respiration, measured here: O2 uptake, control condition (no AOX), at 500 µM, stronger effect = lower value

SMILES | O2 uptake (% of control) [%]
O=C(Nc1cccc(OCc2ccccc2)c1)c1cccc(Cl)c1 | 110
Cc1cccc(C(=O)Nc2cccc(Cl)c2)c1 | 87.4
O=C(Nc1ccccc1)c1cccc(Cl)c1 | 94.9
N#Cc1cccc(C(=O)Nc2cccc(Cl)c2)c1 | 87.4
O=C(Nc1ccc(N2CCOCC2)cc1)c1cccc(I)c1 | 94.4
O=C(Nc1cccc(F)c1)c1ccccc1 | 102
N#Cc1cccc(C(=O)Nc2ccccc2C(N)=O)c1 | 107
O=C(Nc1cccc(Cl)c1)c1cccc(Cl)c1 | 89.8
NC(=O)c1ccccc1NC(=O)c1cccc(Cl)c1 | 85.8
O=C(Nc1cccc(OCc2ccccc2)c1)c1ccccc1 | 90.5
O=C(Nc1ccc(N2CCOCC2)cc1)c1cccc(Cl)c1 | 90.9
O=C(Nc1cccc(NC(=O)c2ccccc2)c1)c1ccccc1 | 92.6
O=C(Nc1cccc([N+](=O)[O-])c1)c1cccc(I)c1 | 93.5
Nc1cccc(S(=O)(=O)c2cccc(NC(=O)c3cccc(Cl)c3)c2)c1 | 110
O=C(Nc1ccc(N2CCOCC2)cc1)c1ccccc1 | 93.3
NC(=O)c1ccccc1NC(=O)c1ccccc1 | 93.9
Cc1cccc(C(=O)Nc2cccc(Br)c2)c1 | 90.2
O=C(Nc1cccc([N+](=O)[O-])c1)c1cccc(Cl)c1 | 93
O=C(Nc1ccccc1)c1cccc(Br)c1 | 89.6

SMILES | O2 uptake (% of control) [%]
O=C(Nc1ccc(N2CCOCC2)cc1)c1cccc(Br)c1 | 100
O=C(Nc1cccc(NC(=O)c2cccc(Cl)c2)c1)c1cccc(Cl)c1 | 97.7
Cc1cccc(C(=O)Nc2cccc(NC(=O)c3cccc(C)c3)c2)c1 | 102
NC(=O)c1ccccc1NC(=O)c1cccc(Br)c1 | 80.8
Cc1cccc(C(=O)Nc2cccc(OCc3ccccc3)c2)c1 | 108
O=C(Nc1ccccc1)c1ccccc1 | 99.9
Nc1cccc(S(=O)(=O)c2cccc(NC(=O)c3cccc(Br)c3)c2)c1 | 105
O=C(NCc1ccc2c(c1)OCO2)c1cccc(I)c1 | 99.1
O=C(Nc1cccc(Br)c1)c1cccc(F)c1 | 77.9
NC(=O)c1ccccc1NC(=O)c1cccc(I)c1 | 87.5
N#Cc1cccc(C(=O)Nc2ccc(N3CCOCC3)cc2)c1 | 105
O=C(NCc1ccc2c(c1)OCO2)c1cccc(Br)c1 | 94.7
O=C(Nc1cccc([N+](=O)[O-])c1)c1cccc(Br)c1 | 95.1
Nc1cccc(S(=O)(=O)c2cccc(NC(=O)c3cccc(F)c3)c2)c1 | 104
COc1cccc(C(=O)Nc2cccc(S(=O)(=O)c3cccc(N)c3)c2)c1 | 105
COc1cccc(C(=O)NCc2ccc3c(c2)OCO3)c1 | 95.8
CCN(CC)CCNC(=O)c1ccccc1 | 95.7
O=C(NCc1ccc2c(c1)OCO2)c1cccc(F)c1 | 89.6
N#Cc1cccc(C(=O)Nc2cccc(OCc3ccccc3)c2)c1 | 90.1

system: alternative oxidase (AOX); assay: as above; conditions: AOX-dependent respiration, at 500 µM, stronger effect = lower value

SMILES | O2 uptake (% of control)
O=C(Nc1cccc(OCc2ccccc2)c1)c1cccc(Cl)c1 | 76.1% (active)
Cc1cccc(C(=O)Nc2cccc(Cl)c2)c1 | 20.9% (active)
O=C(Nc1ccccc1)c1cccc(Cl)c1 | 22% (active)
N#Cc1cccc(C(=O)Nc2cccc(Cl)c2)c1 | 27.6% (active)
O=C(Nc1ccc(N2CCOCC2)cc1)c1cccc(I)c1 | 74.5% (inactive)
O=C(Nc1cccc(F)c1)c1ccccc1 | 43.6% (active)
N#Cc1cccc(C(=O)Nc2ccccc2C(N)=O)c1 | 95.7% (inactive)
O=C(Nc1cccc(Cl)c1)c1cccc(Cl)c1 | 9.19% (active)
NC(=O)c1ccccc1NC(=O)c1cccc(Cl)c1 | 41.6% (active)
O=C(Nc1cccc(OCc2ccccc2)c1)c1ccccc1 | 38.2% (active)
O=C(Nc1ccc(N2CCOCC2)cc1)c1cccc(Cl)c1 | 81.3% (active)
O=C(Nc1cccc(NC(=O)c2ccccc2)c1)c1ccccc1 | 44% (active)
O=C(Nc1cccc([N+](=O)[O-])c1)c1cccc(I)c1 | 21% (active)
Nc1cccc(S(=O)(=O)c2cccc(NC(=O)c3cccc(Cl)c3)c2)c1 | 98.3% (inactive)
O=C(Nc1ccc(N2CCOCC2)cc1)c1ccccc1 | 93.8% (inactive)
NC(=O)c1ccccc1NC(=O)c1ccccc1 | 91.2%
Cc1cccc(C(=O)Nc2cccc(Br)c2)c1 | 18.6% (active)
O=C(Nc1cccc([N+](=O)[O-])c1)c1cccc(Cl)c1 | 22.3% (active)
O=C(Nc1ccccc1)c1cccc(Br)c1 | 19.3% (active)

SMILES | O2 uptake (% of control)
O=C(Nc1ccc(N2CCOCC2)cc1)c1cccc(Br)c1 | 85% (active)
O=C(Nc1cccc(NC(=O)c2cccc(Cl)c2)c1)c1cccc(Cl)c1 | 49.2% (active)
Cc1cccc(C(=O)Nc2cccc(NC(=O)c3cccc(C)c3)c2)c1 | 51.6% (active)
NC(=O)c1ccccc1NC(=O)c1cccc(Br)c1 | 36.9% (active)
Cc1cccc(C(=O)Nc2cccc(OCc3ccccc3)c2)c1 | 67.8% (active)
O=C(Nc1ccccc1)c1ccccc1 | 67.2% (active)
Nc1cccc(S(=O)(=O)c2cccc(NC(=O)c3cccc(Br)c3)c2)c1 | 110%
O=C(NCc1ccc2c(c1)OCO2)c1cccc(I)c1 | 26.3% (active)
O=C(Nc1cccc(Br)c1)c1cccc(F)c1 | 35.1% (active)
NC(=O)c1ccccc1NC(=O)c1cccc(I)c1 | 35.5% (active)
N#Cc1cccc(C(=O)Nc2ccc(N3CCOCC3)cc2)c1 | 90.5% (inactive)
O=C(NCc1ccc2c(c1)OCO2)c1cccc(Br)c1 | 24.4% (active)
O=C(Nc1cccc([N+](=O)[O-])c1)c1cccc(Br)c1 | 23.6% (active)
Nc1cccc(S(=O)(=O)c2cccc(NC(=O)c3cccc(F)c3)c2)c1 | 101% (inactive)
COc1cccc(C(=O)Nc2cccc(S(=O)(=O)c3cccc(N)c3)c2)c1 | 98.1% (inactive)
COc1cccc(C(=O)NCc2ccc3c(c2)OCO3)c1 | 36.4% (active)
CCN(CC)CCNC(=O)c1ccccc1 | 78.4% (active)
O=C(NCc1ccc2c(c1)OCO2)c1cccc(F)c1 | 36.9% (active)
N#Cc1cccc(C(=O)Nc2cccc(OCc3ccccc3)c2)c1 | 39.1% (active)
